Screens: PubChem BioAssay, National Center for Advancing Translational Sciences (NCATS)
WRN helicase inh – WRN helicase (human) inhibition; AID 651768; Potency, µM (titrated, usually from 114 µM), inactives show at the top dose activity change, negative = inhibition, usual class: inhibitors; WRN helicase unwinding, fluorescent forked duplex, kinetic; 360,000 compounds, 0.46% hits; Q14191; also: potency is read from the fitted curve at half-maximal effect; % is scaled to controls: 0 for no effect and ±100 for the full control effect; nearly all actives have a fitted effect of over 55% in size
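Kinetic fluorescence helicase assay: unwinding of a quenched forked DNA duplex (100 nM final) with 2 mM ATP final raises red fluorescence (525/598 nm). Compounds sat 15 min at room temperature with 20 nM WRN beforehand.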
Pol kappa inh – inhibitors of human DNA polymerase kappa; Q9UBT6; purified Pol kappa, fluorescent DNA synthesis assay, 10 min; Potency, µM (doses to about 107 µM), for inactives: at the highest dose activity, negative = inhibition, actives largely listed as inhibitors; 400,000 compounds, 0.53% hits; AID 588579; also: potency is read from the fitted curve at half-maximal effect; % is scaled to controls: 0 for no effect and ±100 for the full control effect
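10 nM Pol kappa preincubated 15 min at room temperature with compounds, then reaction started with substrate at 50 nM final. Fluorescence read kinetically at 0 and 10 min; buffer-only wells served as negative control.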
PI5P4Ka inh – blocks human PI5P4K alpha kinase activity; P48426; max response, %; PI5P4Kalpha enzyme, ADP-Glo luminescence, 60 min; active compounds read low; 330,000 compounds, 1.2% hits; active = max response of -50% or lower; inconclusive = between -30% and -50%; inactive = -30% or higher; also: value at the top dose of about 77 µM; % is scaled to controls: 0 for no effect and ±100 for the full control effect
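Controls without substrate or without enzyme flank wells where PI5P4Kalpha converts substrate using 5 microM ATP (final). Incubation lasts 60 minutes at room temperature; ADP formed is read by ADP-Glo luminescence.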
POLI inh – blocks human DNA polymerase iota activity | 390,000 compounds, 1% hits | Pol iota fluorescent replication assay, 10 min | AID 588590 | Q9UNA4 | Potency, µM (titrated, usually from 115 µM), for the others: at the highest dose activity, negative = inhibition, actives largely listed as inhibitors; also: potency is read from the fitted curve at half-maximal effect
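Pol iota at 10 nM preincubated 15 min with compounds at room temperature; reaction started with fluorescent substrate, 50 nM final. Fluorescence read kinetically at 0 and 10 min; buffer-only wells as negative control.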
Pol eta inh – blocks human DNA polymerase eta activity | 390,000 compounds, 1.2% hits | Potency, µM (highest dose often 114 µM), without a hit: top-dose activity change, negative = inhibition, usual class: inhibitors | Q9Y253 | recombinant Pol eta, fluorescent DNA replication assay | AID 588591; also: potency is read from the fitted curve at half-maximal effect; % is scaled to controls: 0 for no effect and ±100 for the full control effect
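Fluorescent replication assay: 50 nM final substrate added after a 15 min room-temperature compound preincubation with 10 nM enzyme. Signal taken at 0 min and again at 10 min.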
Pol beta inh – DNA polymerase beta (human) inhibition; P06746; Pol beta primer extension/strand displacement, fluorescence kinetic; Potency, µM (top dose mostly 114 µM), for inactives: top-dose activity change, negative = inhibition, usual class: inhibitors; 340,000 compounds, 1.3% hits; AID 485314; also: potency is read from the fitted curve at half-maximal effect; % is scaled to controls: 0 for no effect and ±100 for the full control effect
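Enzyme-only controls used 10 nM Pol beta; buffer lacking enzyme served as negative control. Compound preincubated 15 min, then 50 nM substrate added; 0 and 10 min reads at room temperature.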
ADP-Glo counter – ADP-Glo luciferase interference, PI5P4K counter-screen; 1,100 tested, under 10 active; AID 743285; Potency, µM (doses to about 76.9 µM), without a hit: at the top dose activity change, negative = inhibition, usual class: inhibitors; shares compounds with PI5P4Ka inh; ADP-Glo detection counter-screen, luciferase luminescence, no enzyme
An asterisk follows results filed as active; ? = inconclusive; / = no result shown; ! = a repeat was not active; [ ] = another dose, or the depositor's remark. Shown are actives, neighbours in structure and some others; about 2.8% of the full set was active somewhere. Unless noted, calls follow the shape of the dose curve; as a rule, active = well fitted curve in the direction sought with a large enough effect; inconclusive = small, poorly fitted or top-dose-only effect, or another doubt; inactive = no such curve, though single readings can be large; an effect the other way counts as inactive or inconclusive.

SMILES	WRN helicase inh	Pol kappa inh	PI5P4Ka inh	POLI inh	Pol eta inh	Pol beta inh	ADP-Glo counter
O=C(O)c1occc1CSc1ccccc1	-3.0%	-13.5%	-9.3	-4.0%	3.2%	-5.9%	/
CC(=O)c1ccc(OCc2c(-c3ccccc3)nnn2CC(=O)NS(=O)(=O)c2ccccc2C)cc1	-6.0%	/	-50.7*	/	/	/	-3.6%
Cc1oc2ccc(OCc3c(F)cccc3Cl)cc2c1C(=O)O	-4.9%	11.6%	-54.6*	0.1%	-1.0%	12.5%	-1.7%
O=C(Nc1cccc2cccnc12)c1csc(COCCO)n1	0.1%	/	-27.7	/	/	/	-6.6%
COc1ccc(-c2cc(C(F)F)n3ncc(C(=O)Nc4cc(OC)ccc4OC)c3n2)cc1	/	-2.6%	/	17.6%	-18.7%	0.5%	/
C/C(N)=C(/C#N)C(=O)COC(=O)c1oc2ccccc2c1COC(C)C	-4.1%	-22.2%	2.6	4.9%	-4.5%	8.2%	/
O=C(CNC(=O)c1cccc(F)c1)NC1CC1	-7.0%	-14.8%	3.0	3.7%	-7.1%	/	/
COc1cccc(CNC(=O)Cc2ccc(NC(=O)C3=C(C)OCCS3)cc2)c1	-16.0%	?	-52.9*	?	?	22.4µM*	-2.2%
COc1ccc(C2=C(N3CCN(c4cccc(C)c4)C(C)C3)c3ccccc3C2=O)cc1 (stereo not drawn)	/	-0.7%	/	41.6%	-26.6%	-19.5%	/
COc1cc2nc(N3CCN(C)CC3)nc(NC(C)C)c2cc1OC	/	-4.8%	/	16.8%	/	/	/
S=C(c1ccc2c(c1)OCO2)N1CCOCC1	2.0%	2.1%	-0.8	-18.9%	-12.6%	0.6%	/
Cc1ccc(N(C(=O)CNC(=O)c2ccco2)C(C(=O)NC2CCCC2)c2cccnc2)c(C)c1 (stereo not drawn)	7.2%	-3.7%	-58.5*	18.7%	-16.7%	31.9%	-0.7%
COc1ccccc1C1CC(=O)Oc2cc(C)c(Cl)cc21 (stereo not drawn)	-13.6%	?	4.2	?	?	/	/
O=C(Nc1ccc2c(c1)OCO2)c1csc([C@@H]2O[C@H](CO)[C@H](O)[C@H](O)[C@H]2O)n1	-4.0%	/	6.7	/	/	/	/
Cc1ccc(-c2csc(NC(=O)c3ccc(F)cc3)c2C(=O)O)cc1	-15.7%	4.4%	-61.4*	-11.0%	-16.1%	-2.9%	0.6%
COc1cc(CNC(C)(C)CO)cc(Br)c1OCc1ccccc1	-3.6%	-7.2%	28.0	63.3%	-9.5%	28.4%	/
O=C(NCc1ccc(F)cc1)C1CCN(c2cnccn2)CC1	-14.4%	-10.4%	-53.5*	53.4%	1.2%	58.8%	0.7%
O=C(c1ccc(OCCN2CCCCC2)cc1)c1c(-c2ccc(O)cc2)sc2cc(O)ccc12	6.3%	-9.4%[60.1 µM]	-50.8*!	?	-17.5%	-8.2%[57.1 µM]	-4.9%
CCOC(=O)CN1C(=O)S/C(=C\c2ccc(-c3cccc(C(=O)O)c3C)o2)C1=O	-3.0%[11.6 µM]	-19.8%	-16.9	?	?	/	/
Cc1ccc(NC(=O)Nc2cccs2)cc1	-4.4%	-4.0%	-54.4*	-14.6%	-10.8%	-1.1%	2.9%
NC(=O)N/N=C/c1cccc(OCc2ccc(F)cc2)c1	-14.4%[57.1 µM]	6.6%	3.2	59.6%	-20.1%	-25.1%	/
O=C(COC(=O)Cc1ccsc1)Nc1cccc(F)c1	-0.8%	-8.7%	-55.8*	-2.6%	-7.0%	/	-2.2%
CCOc1cccc(NC(=O)c2sc3nc(-c4ccc(F)cc4)ccc3c2N)c1	/	-1.2%	/	-8.7%	1.9%	-1.5%	/
CC(=O)Cn1nnc2sc(-c3ccccc3)cc2c1=O	-9.4%	-26.1%	-54.0*	-21.2%	?	?	2.5%
O=C1NCCN1c1ncc([N+](=O)[O-])s1	5.7%	-7.2%	0.6	-2.0%	-8.0%	/	/
COc1ccccc1NCc1nnc2n1CCCCC2	/	-5.1%[60.1 µM]	/	23.5%	3.2%	-0.2%	/
